In publication PMC4336329 (PLoS ONE, 2015):
In all, about 310,000 compounds went through this assay and about 14,000 (4.5%) showed an effect of 50% or more. Effects have a minus sign here. Only a selection was taken, and strong results are over-represented in it overall.

target: human ether-à-go-go-related gene (hERG) potassium channel (human, UniProt Q12809); assay: primary screen, population patch clamp on CHO cells stably expressing hERG; higher = less effect of the substance
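Also: peak tail current of the secondary pulse compared with the same well before compound.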

Sequence of human ether-à-go-go-related gene (hERG) potassium channel (Q12809 whole entry, looked up): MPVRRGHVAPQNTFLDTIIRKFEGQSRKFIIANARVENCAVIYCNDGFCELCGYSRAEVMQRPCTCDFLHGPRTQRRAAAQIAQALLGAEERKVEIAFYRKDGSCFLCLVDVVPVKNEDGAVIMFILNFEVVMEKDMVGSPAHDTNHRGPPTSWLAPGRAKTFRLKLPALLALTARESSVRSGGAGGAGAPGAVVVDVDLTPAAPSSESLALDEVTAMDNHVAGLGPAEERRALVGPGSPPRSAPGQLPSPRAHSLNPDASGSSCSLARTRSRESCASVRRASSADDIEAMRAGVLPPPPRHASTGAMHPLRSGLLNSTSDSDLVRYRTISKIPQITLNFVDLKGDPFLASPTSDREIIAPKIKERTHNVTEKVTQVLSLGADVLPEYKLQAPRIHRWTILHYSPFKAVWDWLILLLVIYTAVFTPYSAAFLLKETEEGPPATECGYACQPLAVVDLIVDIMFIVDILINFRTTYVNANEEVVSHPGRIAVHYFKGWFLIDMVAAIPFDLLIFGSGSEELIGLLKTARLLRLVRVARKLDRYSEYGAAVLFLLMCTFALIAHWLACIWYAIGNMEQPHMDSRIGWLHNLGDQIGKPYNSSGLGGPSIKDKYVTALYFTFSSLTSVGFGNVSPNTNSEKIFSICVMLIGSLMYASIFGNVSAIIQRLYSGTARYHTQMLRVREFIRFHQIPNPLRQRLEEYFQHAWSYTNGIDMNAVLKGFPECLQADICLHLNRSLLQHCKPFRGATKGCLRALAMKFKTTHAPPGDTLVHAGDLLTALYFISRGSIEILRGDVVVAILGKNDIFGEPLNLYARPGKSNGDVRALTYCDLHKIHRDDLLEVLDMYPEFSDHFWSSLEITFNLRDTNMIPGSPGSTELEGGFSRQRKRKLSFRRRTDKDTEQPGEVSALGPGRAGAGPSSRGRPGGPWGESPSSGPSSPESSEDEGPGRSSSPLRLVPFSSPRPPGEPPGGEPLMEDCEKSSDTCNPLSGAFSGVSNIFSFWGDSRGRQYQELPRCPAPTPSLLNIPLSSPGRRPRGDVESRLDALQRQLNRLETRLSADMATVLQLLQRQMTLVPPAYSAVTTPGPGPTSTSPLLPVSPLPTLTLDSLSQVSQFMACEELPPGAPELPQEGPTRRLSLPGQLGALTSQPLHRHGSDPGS

| Structure (SMILES) | hERG current change (%, negative = inhibition) at 10uM |
| --- | --- |
| Cc1cc(C)n(-c2nc(SCCN(C)C)c3c4c(sc3n2)CCCC4)n1 | -53.7% |
| COc1cccc2cc(C(=O)C3=C(O)C(=O)N(CCN4CCOCC4)C3c3cccs3)oc12 (stereo not drawn) | 13.1% |
| Cc1ccc(S(=O)(=O)N2CCN(CC(=O)N(CC(C)C)c3c(N)n(CC(C)C)c(=O)[nH]c3=O)CC2)c(C)c1 | 12.7% |
| Cc1cc(C)nc(/N=C(\N)Nc2ccc(C)c([N+](=O)[O-])c2)n1 | -5.32% |
| CCOC(=O)COc1nc(Nc2ccccc2C)nc(N(C)C)n1 | 1.92% |
| O=C(CCN1C(=O)c2ccccc2S1(=O)=O)Nc1cccc2ccccc12 | -5.33% |
| CCc1nnc(NC(=O)CSc2nnc(-c3ccc(S(=O)(=O)N4CCCC4)cc3)n2CC)s1 | 8.86% |
| [N-]=[N+]=NC(c1ccccc1)c1nc2ccccc2[nH]c1=O (stereo not drawn) | -7.74% |
| COc1cccc(C(=O)C2CCCN(Cc3c(C)n(C)n(-c4ccccc4)c3=O)C2)c1 (stereo not drawn) | -21.2% |
| Cn1c(N)c(C(=O)COC(=O)c2nc(Cl)ccc2Cl)c(=O)n(C)c1=O | -11.2% |
| CC(NCc1ccccc1Cl)C(O)c1ccccc1.Cl (stereo not drawn) | 4.31% |
| Cc1nn2cc(-c3ccc(Cl)cc3)cnc2c1Br | 10.3% |
| CC(=O)Cn1ncc(N2CCCCC2)c(Cl)c1=O | 17.8% |
| CCOC(=O)C1(CCc2ccccc2)CCN(Cc2ccco2)CC1 | -76.5% |
| Fc1ccc(-c2nn(-c3ccccc3)cc2CNCc2ccccc2)cc1 | 1.75% |
| O=C(CCN1CCN(C/C=C/c2ccccc2)CC1)Nc1ccc(Cl)cc1 | -78.2% |
| CC(C)CCNC(=O)c1cc([N+](=O)[O-])ccc1N1CCOCC1 | -17.1% |
| CN1CCN(C(=O)C2=C[C@@H](C3CCCCC3)C[C@@H](OCc3ccc(CO)cc3)O2)CC1 | -13.6% |
| Cc1ccccc1NC(=S)NC(C)C(c1ccccc1)N1CCN(C)CC1 (stereo not drawn) | -12.5% |
| CC1CC(C)CN(CCOCCSc2ccccc2)C1.O=C(O)C(=O)O (stereo not drawn) | -45.1% |
| Cc1c(Cc2ccccc2)c(NCCN(C)C)n2c(nc3ccccc32)c1C#N | -32.4% |
| CN(/N=C/c1ccncc1)c1cnc2ccccc2n1 | 19.3% |
| Cc1ccc(CN2CCN(CC(=O)N/N=C/c3ccccc3F)CC2)cc1 | -66.4% |

| Structure (SMILES) | hERG current change (%, negative = inhibition) at 10uM |
| --- | --- |
| COc1cc(N2C(=O)c3ccccc3C2=O)c(Cl)cc1C(=O)OCC(=O)NCc1ccco1 | -56.1% |
| CSc1ccc(S(=O)(=O)N(CC(=O)NCc2ccccn2)c2ccc(C)cc2)cc1 | -59.3% |
| O=C(Nc1nccs1)c1ccc(COc2ccccc2)o1 | 15.6% |
| COCCSc1nc2c(c(=O)[nH]c(=O)n2C)n1Cc1cccc(C)c1 | -45.6% |
| O=C(CN(Cc1ccco1)C(=O)CNS(=O)(=O)c1ccc(F)cc1)NCc1ccco1 | -8.87% |
| C=CCn1cc(C(=O)NCCCOC)c(=O)c2cc(S(=O)(=O)N3CCC(C)CC3)ccc21 | -32.9% |
| Cc1c(C(=O)N2CCCC2)nnn1-c1nonc1N | 8.67% |
| Cc1ccc2c(CN(C)Cc3cccc(Cl)c3)cc(=O)oc2c1C | 12% |
| COc1cc(Cl)ccc1OCc1cc(C(=O)NC(C)Cc2cnccn2)no1 (stereo not drawn) | -53.8% |
| COc1ccc(NC(=O)CSc2ccc3nnc(-c4ccccn4)n3n2)c(OC)c1 | -25.9% |
| CC(=O)n1cc([C@@H]2C=C(C(=O)Nc3ccccc3)O[C@H](OCCCCO)C2)c2ccccc21 | -54.5% |
| COCCCn1c(C(=O)Nc2ccc3c(c2)OCO3)cc2c(=O)n3ccccc3nc21 | 8.51% |
| COc1ccc(C(=O)N2CCN(c3ccc(C)c(C)c3)CC2)cc1OC | -6.14% |
| COc1cccc(NC(=O)c2cc([N+](=O)[O-])ccc2NCc2cccnc2)c1 | -44% |
| COc1ccccc1N1CCN(C2CC(=O)N(c3ccccc3)C2=O)CC1 (stereo not drawn) | 24.1% |
| O=C(NC1CCN(Cc2ccccc2)CC1)c1c(Cl)cccc1Cl | -10.7% |
| CCN(CC)C(=O)CSC1=Nc2ccccc2C2=NC(c3ccccc3)C(=O)N12 (stereo not drawn) | -46.4% |
| COc1cc(SC)ccc1C(=O)N1CCN(Cc2ccccc2)CC1 | -62.7% |
| O=C(Cn1cc(Cl)ccc1=O)c1ccc(Cl)cc1 | 11.7% |
| CSC(=NC#N)N1CCN(c2ccc([N+](=O)[O-])cc2)CC1 | -77% |
| CSc1sc(C(=O)N2CCc3ccccc32)cc1S(=O)(=O)C(C)C | 14.2% |
| Cc1cc(C)c(CSc2ncc(-c3ccc([N+](=O)[O-])cc3)[nH]2)c(C)c1 | -10.2% |
